# From PubChem BioAssay (NCATS)
# A number with no mark means an inactive call. Inconclusive results are not listed. The source made the active and inactive calls. Unless noted, calls come from the whole dose curve; as a rule, active = well fitted curve in the direction sought with a large enough effect; inconclusive = small, poorly fitted or top-dose-only effect, or another doubt; inactive = no such curve, though single readings can be large; an effect the other way counts as inactive or inconclusive.
# How the values were obtained:
# [1] = Cell Viability - BJ (AID 421; calls by dose curve;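 note: potency is the fitted concentration of half-maximal effect; cells exposed to compound for 40 hours at 37 °C before readout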); conditions: BJ fibroblast viability, qHTS
# Summary of the method: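 Quantitative HTS: ATP depletion in BJ cells after 40 hr compound exposure in complete culture medium, detected with CellTiter-Glo; AC50 from standard Hill fits.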
# [2] = Cell Viability - Jurkat (AID 426;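 active = dose-dependent loss of cell ATP signal giving a full or clear fitted curve, ranked by lower potency value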;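 note: potency is the fitted concentration of half-maximal effect; cells exposed to compound for 40 hours at 37 °C before ATP read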); conditions: qHTS
# Summary of the method: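 Seed 5000 Jurkat E6-1 cells/well; add compound; incubate 40 hr at 37 °C; add CellTiter-Glo; wait 20 min at room temperature; read luminescence. Fit concentration-response with Hill equation for AC50.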
# [3] = Cell Viability - Hek293 (AID 427;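 active = compounds whose dose-response curve shows a full or clear partial loss of cell viability, called from curve shape rather than a numeric limit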;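 note: potency is the fitted concentration of half-maximal effect; cells exposed to compound for 40 hours at 37 °C before reading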); conditions: qHTS
# Summary of the method: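 AC50 values derive from Hill-modelled concentration-response of ATP-based luminescence, normalized between DMSO-only and 100 uM tamoxifen controls. Cells were exposed in complete culture medium for 40 hr at 37 °C before detection.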
# [4] = Cell Viability - MRC5 (AID 434; calls by dose curve;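 note: potency is the fitted concentration of half-maximal effect; cells exposed to compound for 40 hours at 37 °C; potency reflects cytotoxicity seen as loss of intracellular ATP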); conditions: MRC5 lung fibroblast viability, qHTS
# Summary of the method: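 qHTS cytotoxicity in human lung fibroblast MRC5 cells; 40 hr treatment, 37 °C; cellular ATP by luciferase luminescence; DMSO = 0%, 100 uM tamoxifen = 100% inhibition; Hill-fit AC50.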
# [5] = Cell Viability - SK-N-SH (AID 435; calls by dose curve; note: potency is the fitted concentration of half-maximal effect); conditions: SK-N-SH neuroblastoma cell viability qHTS
# Summary of the method: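 qHTS cytotoxicity: CellTiter-Glo ATP luminescence after 40 h compound exposure of human neuroblastoma SK-N-SH cells at 37 °C. AC50 derived by Hill-equation fitting, with DMSO as basal and 100 uM tamoxifen as full inhibition.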
# [6] = molecular target: Mitogen-activated protein kinase 10 (Mus musculus) (UniProt Q61831); assay: JNK3 AlphaScreen Assay (AID 530; active = well fitted curve in either direction with a large enough effect, not every such curve was filed as active;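 note: kinase came from lysate of stimulated human HepG2 cells; signal reports phosphorylation of biotinylated GST-cJun 1-79 at Ser73 with 10 µM ATP; % is set by controls: 0 for no effect and ±100 for the full control effect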)
# Summary of the method: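 Room-temperature AlphaScreen kinase assay; pre-activated HepG2 lysate as JNK3 source, biotin-GST-cJun(1-79) substrate, 10 uM ATP, compound 15 min preincubation.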
# [7] = Cell Viability - N2a (AID 540); conditions: N2a mouse neuroblastoma cell viability; activity change, negative = cytotoxicity: at 92.2 µM (top of the series);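 note: plate controls were DMSO alone for no effect and tamoxifen control for full effect; nearly all actives have a fitted effect of over 45% in size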
# Summary of the method: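 First, 1500 N2a cells per well incubate 5 hr at 37 °C; next, compounds are added and incubated 40 hr at 37 °C; finally CellTiter-Glo is added and luminescence read after 20 min, with AC50 derived by Hill modeling.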
# [8] = Cell Viability - NIH 3T3 (AID 541); conditions: NIH 3T3 cell viability, qHTS; activity change, negative = cytotoxicity: at 92.2 µM (top of the series);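 note: potency is the fitted concentration of half-maximal effect; cells exposed to compound for 40 hours; nearly all actives have a fitted effect of over 25% in size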
# Summary of the method: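 AC50 values reflect concentration-dependent loss of intracellular ATP in NIH 3T3 cells after 40 hr treatment in complete culture medium, quantified by luciferase-based luminescence.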
# [9] = Cell Viability - HUV-EC-C (AID 542);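 note: potency is the fitted concentration of half-maximal effect; cells exposed to compound for 40 hours; nearly all actives have a fitted effect of over 35% in size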
# Summary of the method: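 Decrease in cellular ATP, quantified by luciferase luminescence, reflects toxicity in normal human vascular endothelial HUV-EC-C cells given compound for 40 hr in complete culture medium. Values are AC50s from concentration-response curves.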
# [10] = Cell Viability - H-4-II-E (AID 543);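 note: potency is the fitted concentration of half-maximal effect; cells exposed to compound for 40 hours; nearly all actives have a fitted effect of over 35% in size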
# Summary of the method: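 Here, cytotoxicity is measured in the rat hepatoma line H-4-II-E as loss of intracellular ATP after 40 hr compound treatment, detected by luciferase luminescence.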
# [11] = Cell Viability - SH-SY5Y (AID 544); conditions: SH-SY5Y neuroblastoma cell viability; viability change, negative = cytotoxic: at 92.2 µM (top of the series);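 note: potency is the fitted concentration of half-maximal effect; cells exposed to compound for 40 hours; nearly all actives have a fitted effect of over 55% in size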
# Summary of the method: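 Cytotoxicity is scored as a concentration-dependent fall in intracellular ATP in human SH-SY5Y cells treated 40 hr in complete culture medium. Potency is expressed as AC50 from a Hill equation fit.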
# [12] = Cell Viability - Renal Proximal Tubule (AID 545); conditions: renal proximal tubule cells viability; activity change, negative = cytotoxicity: at 91.7 µM (top of the series) unless noted;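 note: potency is the fitted concentration of half-maximal effect; cells exposed to compound for 40 hours; nearly all actives have a fitted effect of over 40% in size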
# Summary of the method: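 Viability taken as intracellular ATP (CellTiter-Glo luminescence) after 40 hr, 37 °C compound treatment of primary proximal tubule cells from rat kidney, 1000 cells/well; Hill-equation fits of qHTS concentration-response data gave AC50.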
# [13] = Cell Viability - Mesenchymal (AID 546); conditions: mesenchymal cells viability, qHTS; activity change, negative = cytotoxicity: at 91.7 µM (top of the series);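 note: potency is the fitted concentration of half-maximal effect; cells exposed to compound for 40 hours before reading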
# Summary of the method: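 AC50 values reflect the drop in intracellular ATP in a human kidney mesenchymal line derived from normal glomeruli. Treatment lasts 40 hr at 37 °C in complete medium, and the signal comes from CellTiter-Glo luminescence.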
# [14] = Cellular Toxicity (caspase-3) HepG2 (AID 654);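 note: cells exposed to compound for 16 hours before reading; 0% = DMSO alone and 100% = caspase signal from 100 µM tamoxifen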
# Summary of the method: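 qHTS, HepG2, 1500 cells/well, complete medium; cpd 16 h 37 °C; Caspase-Glo 3/7, 20 min RT; lum. Norm: DMSO vs 100 uM tamoxifen; AC50 Hill fit.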
# [15] = Cellular Toxicity (caspase-3) HUV-EC-C (AID 656)
# Summary of the method: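 Luminescent Caspase-Glo 3/7 readout after 16 h, 37 °C compound exposure of HUV-EC-C endothelial cells, 1000 per well, complete medium. AC50 derived by Hill fitting, with DMSO as baseline and 100 uM tamoxifen as full activation.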
# [16] = Cellular Toxicity (caspase-3) SHSY5Y (AID 657)
# Summary of the method: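 Luminescent Caspase-Glo 3/7 read-out, 1 hr room temperature, follows 16 hours of compound treatment of SH-SY5Y cells at 37 °C. Normalization: DMSO basal, 10 uM staurosporine as 100%; AC50 values from Hill-equation concentration-response fits.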
# [17] = Cellular Toxicity (caspase-3) BJ (AID 658);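 note: 0% = DMSO basal and 100% = 10 µM staurosporine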
# Summary of the method: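 Readout: Caspase-Glo 3/7 luminescence increase in BJ cells after 16 hr treatment at 37 °C. Staurosporine and tamoxifen served as positive controls; AC50 values came from Hill modelling of data normalized to DMSO and 10 uM staurosporine.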
# [18] = Cellular Toxicity (caspase-3) MRC-5 (AID 659);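 note: 0% = DMSO basal and 100% = 10 µM staurosporine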
# Summary of the method: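 Concentration-dependent caspase 3/7 activation is measured in human normal lung fibroblasts (MRC-5) following 16-hour treatment. AC50 values come from standard Hill-equation modeling of luminescence normalized to DMSO and 10 uM staurosporine.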
# [19] = Cellular Toxicity (caspase-3) SK-N-SH (AID 661);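 note: 0% = DMSO basal and 100% = 10 µM staurosporine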
# Summary of the method: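 Caspase 3/7 activation is measured as a luminescence increase from aminoluciferin released by substrate cleavage in SK-N-SH cells after 16 hr compound treatment; values are AC50 from concentration-response curves.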
# [20] = Cellular Toxicity (caspase-3) H-4-II-E (AID 663); conditions: H-4-II-E rat hepatoma, scaled: DMSO 0%, 100 µM tamoxifen 100%; at 92.2 µM (top of the series)
# Summary of the method: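 Apoptosis induction is scored as increased luminescence from caspase 3/7 substrate cleavage in rat hepatoma H-4-II-E cells exposed to compound for 16 hr. Activity is scaled between DMSO and 100 uM tamoxifen.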
# [21] = Cellular Toxicity (caspase-3) Hek293 (AID 664); conditions: HEK293 caspase-3 activation, DMSO = 0%, 100 µM tamoxifen = 100%; at 92.2 µM (top of the series);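 note: cells exposed to compound for 16 h at 37 °C before readout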
# Summary of the method: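 Activation of caspase-3/7 is measured as increased luminescence from cleaved peptide-aminoluciferin substrate in HEK293 cells treated 16 hours at 37 °C. AC50 values come from Hill-equation fits of concentration-response data.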
# [22] = Cellular Toxicity (caspase-3) N2a (AID 665);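 note: compound exposure lasted 16 h at 37 °C before readout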
# Summary of the method: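 Plated mouse neuroblastoma N2a cells received titrated compounds for 16 h in complete medium. Caspase activity was then detected with a peptide-aminoluciferin luminescent reagent.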
# [23] = Cellular Toxicity (caspase-3) NIH 3T3 (AID 666);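 note: caspase signal read after 16 h compound exposure; 0% = DMSO basal and 100% = 100 µM tamoxifen stimulation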
# Summary of the method: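 Concentration-response qHTS in NIH 3T3 mouse fibroblasts scores caspase-3/7 activation as rising luminescence after 16 hr compound exposure. Signals are scaled between DMSO-only and 100 uM tamoxifen.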
# [24] = Cellular Toxicity (caspase-3) Renal Proximal Tubule (AID 667); conditions: renal proximal tubule cells; at 91.7 µM (top of the series) unless noted;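 note: cells exposed to compound for 16 hours at 37 °C before detection; 0% = DMSO basal and 100% = 10 µM staurosporine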
# Summary of the method: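 Caspase 3/7 activation measured by luminescent aminoluciferin release in primary rat proximal tubule cells after 16 hr compound exposure at 37 °C. AC50 from Hill-fitted concentration-response, scaled between DMSO and 10 uM staurosporine.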
# [25] = molecular target: Cytochrome P450 3A4 (Homo sapiens) (UniProt P08684); assay: qHTS Assay for Inhibitors and Substrates of Cytochrome P450 3A4 (AID 884); note: potency is the fitted concentration of half-maximal effect; nearly all actives have a fitted effect of over 50% in size
# Summary of the method: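 20 nM human CYP3A4 with 25 uM Luciferin-PPXE (at KM) in 200 mM KPO4, preincubated 10 min with compound; NADPH regeneration started a 60 min RT reaction. Luciferin detected by luminescence, normalized to 57 uM ketoconazole as full inhibition.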
# [26] = molecular target: Cytochrome P450 3A4 (Homo sapiens) (UniProt P08684); assay: qHTS Assay for Activators of Cytochrome P450 3A4 (AID 885); note: nearly all actives have a fitted effect of over 65% in size
# Summary of the method: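 Quantitative HTS format: compounds preincubated with 20nM human CYP3A4 and Luciferin-PPXE substrate at KM, reaction started by NADPH regeneration, stopped after 60 min, luciferase luminescence read 20 min later.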
# [27] = Cell Viability - LYMP2-001 (AID 921); note: potency is the fitted concentration of half-maximal effect; nearly all actives have a fitted effect of over 70% in size
# Summary of the method: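 Cellular ATP loss read by luciferase luminescence after 24 h compound exposure at 37 C in complete medium. LYMP2-001 lymphoblastoid cells, 2500/well; qHTS concentration-response data fitted with Hill equation for AC50.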
# [28] = MultiTox-Fluor Cytotoxicity Assay - LYMP1-001 - Dead Cells (AID 946); note: potency is the fitted concentration of half-maximal effect
# Summary of the method: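 In this qHTS, 15 uM tetraoctylammonium bromide defined 100% and DMSO defined basal activity. Lymphoblastoid cells (LYMP1-001, 2500 per well) received compound for 16 hr at 37 C before a fluorogenic dead-cell substrate readout at 485/520 nm.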
# [29] = MultiTox-Fluor Cytotoxicity Assay - LYMP1-001 - Live Cells (AID 947); note: potency is the fitted concentration of half-maximal effect
# [30] = Cell Viability - LYMP1-002 - Assay at 16 hr (AID 948); note: potency is the fitted concentration of half-maximal effect
# Summary of the method: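 ATP luminescence (CellTiter-Glo) was measured after 16 hr compound exposure at 37 C of 2500 lymphoblastoid LYMP1-002 cells per well. Concentration-response curves were fitted with the Hill equation to give AC50.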
# [31] = MultiTox-Fluor Cytotoxicity Assay - LYMP1-002 - Live Cells (AID 955); note: potency is the fitted concentration of half-maximal effect
# Summary of the method: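 Cytotoxicity in the human lymphoblastoid line LYMP1-002 is measured as loss of live-cell protease activity after 16 h treatment in complete culture medium. AC50 is derived from Hill-equation fits of qHTS concentration-response data.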
# [32] = MultiTox-Fluor Cytotoxicity Assay - LYMP1-002 - Dead Cells (AID 960); note: potency is the fitted concentration of half-maximal effect; nearly all actives have a fitted effect of over 60% in size
# Summary of the method: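 Acute cytotoxicity in a human lymphoblastoid line is scored as rising dead-cell protease signal after 16 hr exposure at 37 C, measured fluorometrically (485/520).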
# [33] = MultiTox-Fluor Cytotoxicity Assay - LYMP1-003 - Dead Cells (AID 961); note: potency is the fitted concentration of half-maximal effect; nearly all actives have a fitted effect of over 70% in size
# Summary of the method: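 Acute toxicity is scored as increased dead-cell protease activity in human lymphoblastoid LYMP1-003 cells after 16 h compound exposure in complete culture medium. Activity is normalized to DMSO basal and 15 uM tetraoctylammonium bromide as full response.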
# [34] = MultiTox-Fluor Cytotoxicity Assay - LYMP1-003 - Live Cells (AID 962); note: potency is the fitted concentration of half-maximal effect
# Summary of the method: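 Cells plated at 2500 per well and incubated 5 hr; compounds added and incubated 16 hr at 37 C; MultiTox-Fluor reagent added for 60 min at room temperature; fluorescence of liberated AFC measured at 405/510 nm.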
# [35] = Cell Viability - LYMP1-003 - Assay at 24 hr (AID 963); note: potency is the fitted concentration of half-maximal effect
# Summary of the method: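 Acute toxicity in LYMP1-003 lymphoblastoid cells: 24 hr compound treatment at 37 C, ATP measured with CellTiter-Glo after 30 min at room temperature. AC50 derived by fitting the Hill equation to qHTS titrations.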
# [36] = Cell Viability - LYMP1-003 - Assay at 40 hr (AID 964); note: potency is the fitted concentration of half-maximal effect; nearly all actives have a fitted effect of over 60% in size
# Summary of the method: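 This qHTS cytotoxicity screen treats human lymphoblastoid cells (LYMP1-003) with compounds for 40 hr and quantifies cellular ATP via luciferase luminescence.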
# [37] = Cell Viability - LYMP2-003 (AID 965);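 note: potency is the fitted concentration of half-maximal effect; cells exposed to compounds for 24 h before reading; nearly all actives have a fitted effect of over 50% in size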
# Summary of the method: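 CellTiter-Glo luminescence quantified ATP loss after 24 h compound treatment of LYMP2-003 lymphoblastoid cells at 37 C. Titration series were fitted with the standard Hill equation to give AC50.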
# [38] = Cell Viability - LYMP2-004 (AID 966); note: potency is the fitted concentration of half-maximal effect; nearly all actives have a fitted effect of over 65% in size
# Summary of the method: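 Acute toxicity is scored as a concentration-dependent drop in intracellular ATP, quantified by luciferase luminescence, in human lymphoblastoid cells exposed to compound for 24 hr. AC50 derives from Hill-equation modelling.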
# [39] = Cell Viability - LYMP2-005 (AID 967)
# Summary of the method: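 LYMP2-005 human lymphoblastoid cells (2500/well) were treated with compounds for 24 h at 37 C. Intracellular ATP was then measured by CellTiter-Glo luminescence after 30 min at room temperature. AC50 values came from Hill-equation fits of qHTS concentration-response data.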
# Chain of Cytochrome P450 3A4 (Homo sapiens) (P08684 whole entry, looked up): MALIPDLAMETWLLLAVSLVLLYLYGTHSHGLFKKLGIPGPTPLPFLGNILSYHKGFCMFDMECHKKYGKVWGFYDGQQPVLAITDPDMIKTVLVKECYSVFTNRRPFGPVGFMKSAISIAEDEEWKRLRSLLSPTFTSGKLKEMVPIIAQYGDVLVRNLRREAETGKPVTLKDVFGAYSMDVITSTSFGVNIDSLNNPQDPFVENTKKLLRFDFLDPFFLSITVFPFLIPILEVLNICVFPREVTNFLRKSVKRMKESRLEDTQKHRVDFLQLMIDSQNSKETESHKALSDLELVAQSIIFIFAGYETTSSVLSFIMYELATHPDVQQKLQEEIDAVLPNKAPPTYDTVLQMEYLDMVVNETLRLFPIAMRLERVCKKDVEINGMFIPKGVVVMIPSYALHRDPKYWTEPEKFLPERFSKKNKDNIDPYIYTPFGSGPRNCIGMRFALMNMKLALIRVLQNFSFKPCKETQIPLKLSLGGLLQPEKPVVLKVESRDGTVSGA
structure (smiles),measurement,setting,value
CCCCCCCCn1sccc1=O,Potency,[1],> 92 µM
same,Potency,[2],7.52 µM (active)
same,Potency,[3],35.3 µM (active)
same,Potency,[4],10.7 µM (active)
same,Potency,[5],14.2 µM (active)
same,outcome,[6],inactive
same,"activity change, negative = cytotoxicity",[7],-113% (active)
same,Potency,[8],12.6 µM (active)
same,Potency,[9],25.1 µM (active)
same,Potency,[10],12.6 µM (active)
same,Potency,[11],3.98 µM (active)
same,Potency,[12],12.6 µM (active)
same,Potency,[13],12.6 µM (active)
same,outcome,[14],inactive
same,outcome,[15],inactive
same,Potency,[16],inactive
same,outcome,[17],inactive
same,outcome,[18],inactive
same,outcome,[19],inactive
same,caspase-3 activation,[20],-3.17%
same,caspase-3 activation,[21],-9.61%
same,outcome,[22],inactive
same,outcome,[23],inactive
same,caspase-3 activation,[24],-21.1%
same,Potency,[25],12.6 µM (active)
same,Potency,[26],inactive
same,Potency,[27],2 µM (active)
same,Potency,[28],12.6 µM (active)
same,Potency,[29],31.6 µM (active)
same,Potency,[30],15.8 µM (active)
same,Potency,[31],7.94 µM (active)
same,Potency,[32],5.01 µM (active)
same,Potency,[33],7.94 µM (active)
same,Potency,[34],15.8 µM (active)
same,Potency,[35],25.1 µM (active)
same,Potency,[36],25.1 µM (active)
same,Potency,[37],6.31 µM (active)
same,Potency,[38],3.98 µM (active)
same,Potency,[39],3.98 µM (active)
